Experimental data published in PubChem BioAssay (NCI).
About 79,000 compounds went through this panel and 15% of them were active in at least one assay; those are over-represented in the sample as a whole. A number with no mark means an inactive call. Calls of active or inactive are those of the source. Cut-off read from the data, not from the text of the source: active = growth inhibition above about 70%; inactive = the rest.

Columns and labels:
[1] = NCI Yeast Anticancer Drug Screen. Data for the rad50 strain (AID 155);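 note: 0% = growth of vehicle-only cultures of the same strain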; conditions: S. cerevisiae rad50 strain growth inhibition, stronger effect = higher value
How it was run: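 Compounds were tested on a yeast strain with an engineered DNA damage repair alteration; the reported value is growth inhibition normalised to vehicle treatment.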

[2] = NCI Yeast Anticancer Drug Screen. Data for the mec2-1 strain (AID 157); conditions: S. cerevisiae mec2-1 strain, stronger effect = higher value
How it was run: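 Strain: mec2-1 (DNA repair/cell cycle alteration). Compound exposure, then growth measured; inhibition expressed relative to vehicle.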

[3] = NCI Yeast Anticancer Drug Screen. Data for the sgs1 mgt1 strain (AID 161);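 note: 0% = growth of cultures given vehicle only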; conditions: S. cerevisiae sgs1 mgt1 strain, stronger effect = higher value
How it was run: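 Test agents were incubated with a DNA-repair-mutant yeast strain. Growth was then read and compared against vehicle-treated controls.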

[4] = NCI Yeast Anticancer Drug Screen. Data for the cln2 rad14 strain (AID 165);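 note: 0% = growth equal to vehicle treated cultures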; conditions: S. cerevisiae cln2 rad14 strain, stronger effect = higher value
How it was run: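 Compounds are applied to the cln2 rad14 yeast strain, and growth is then compared with that of vehicle-treated cultures to give inhibition.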

[5] = NCI Yeast Anticancer Drug Screen. Data for the bub3 strain (AID 167); conditions: S. cerevisiae bub3 mutant strain, stronger effect = higher value
How it was run: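 Growth of a checkpoint-deficient yeast mutant is measured after compound exposure. Values represent inhibition relative to vehicle.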

[6] = NCI Yeast Anticancer Drug Screen. Data for the mlh1 rad18 strain (AID 175); conditions: S. cerevisiae mlh1 rad18 strain growth inhibition, stronger effect = higher value
How it was run: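 Read-out is yeast growth inhibition, calculated against vehicle-only controls. The compound was applied to a strain engineered with DNA damage repair alterations.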

[7] = at 5.0 µM (retest, dose inferred, filed as 0.5)
[8] = at 50.0 µM (retest, dose inferred, filed as 5.0)

SMILES | growth inhibition [1, 7] | growth inhibition [1, 8] | growth inhibition ([1]; at 50.0 µM) | growth inhibition [2, 7] | growth inhibition [2, 8] | growth inhibition ([2]; at 50.0 µM) | growth inhibition [3, 7] | growth inhibition [3, 8] | growth inhibition ([3]; at 50.0 µM) | growth inhibition [4, 7] | growth inhibition [4, 8] | growth inhibition ([4]; at 50.0 µM) | growth inhibition [5, 7] | growth inhibition [5, 8] | growth inhibition ([5]; at 50.0 µM) | growth inhibition [6, 7] | growth inhibition [6, 8] | growth inhibition ([6]; at 50.0 µM)
CCc1ccccc1NC(=O)C(=O)C(C#N)c1c(Cl)cccc1Cl (stereo not given) | -8% | -2% | -26.7% | 2% | 1% | 8.8% | -17% | -33% | 20.7% | -6% | 4% | -28.7% | 1% | 0% | 12.2% | 0% | -1% | 14.7%
CCCCCCCCCCCCCCCCCCOC(=O)Nc1ccc(C)c(NC(=O)OCCCCCCCCCCCCCCCCCC)c1 | -11% | -18% | 70.2% (active) | 6% | -1% | 60.9% | -6% | -11% | 59.8% | 0% | -19% | 26.4% | -3% | -3% | 83.6% (active) | -11% | -9% | 79.2% (active)
CCCCCCCCCC(=O)CC(=O)c1ccc(O)cc1O | 33% | 96% (active) | 86.5% (active) | 27% | 97% (active) | 89.5% (active) | 50% | 98% (active) | 89.7% (active) | 37% | 97% (active) | 88.6% (active) | 39% | 98% (active) | 89.2% (active) | 48% | 97% (active) | 87.5% (active)
CS(=O)(=O)OC1C(O)C(n2cnc3c(N)ncnc32)C(O)C(OS(C)(=O)=O)C1OS(C)(=O)=O (stereo not given) | 0% | -2% | 0.05% | 1% | -3% | 57.5% | -2% | -1% | 3.8% | -1% | 0% | -7.9% | -1% | -2% | 40% | -1% | -1% | 18.4%
COC(=O)c1c[nH]c2ccc(Br)cc12 | -3% | 23% | 30.9% | 8% | 43% | 28.8% | -1% | 19% | 31.8% | -9% | -20% | 44% | 7% | 22% | 68.5% | 23% | 40% | 40.5%
